# Compound activity as filed in PubChem.
# TWEAK-Fn14 inh – blocks TWEAK-Fn14 interaction in a reporter cell assay. TWEAK-stimulated Fn14 reporter cells, luciferase luminescence, 8 h. inhibition, % at 10 µM. 360,000 tested, 2% active; in the data active = inhibition above about 50%
# LMP1 NFkB inh – Epstein-Barr LMP1 NF-kappaB reporter inhibition. LMP1-induced NF-kappaB luciferase reporter cells, luminescence. AID 504558. 350,000 tested, 0.69% active. inhibition, % at 12.5 µM; in the data active = inhibition above about 41%; inconclusive = no clear call, values can overlap the other calls;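 also: 0% = neutral control wells and 100% = reference inhibitor control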
# TROY NFkB inh – inhibitors of TROY-dependent NF-kB signaling; Q293 LMP1-TROYcd NF-kB luciferase reporter, 4 h; inhibition, % at 10 µM; 360,000 tested, 0.98% active; AID 1347056;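 active = compounds whose plate-normalised and pattern-corrected inhibition of the luciferase reporter signal at the single screening dose is 50% or more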
# HSF-1 act – increases HSF-1 driven luciferase reporter signal | NIH3T3-HGL HSF-1 luciferase reporter, MG132, 8 h; 100% = twice DMSO control signal | activation, % at 9 µM | 300,000 tested, 1.7% active;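 active = mean replicate activation of at least 50% with a set share of replicates each reaching 50%; inconclusive = only one of those two conditions met; inactive = mean below 50% and too few replicates reaching it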;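 also: 0% = median of the neutral control wells and 100% = twice that signal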
# LGR2 inh – blocks bursicon-induced cAMP signaling via Drosophila LGR2. HEK293 LGR2, CRE-luciferase, bursicon-stimulated, 4 h. inhibition, % at 9.99 µM. 380,000 tested, 0.35% active;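 active = drop in luminescence signal, shown as inhibition above about 50% in the replicate tests, limit read from the data, passing the limit was not always enough; inconclusive = probably only some replicates passing the limit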;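 also: agonist challenge used bursicon conditioned medium at about half maximal strength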
# HSF1 inh – HSF1 inhibition; NIH3T3-HGL HSE-luciferase, MG132-induced, luminescence 8 h; stronger effect = lower value; 300,000 tested, 0.77% active; activity change, negative = inhibition, % at 7.5 µM (by protocol);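 active = more than half of replicate wells show activity change below -50%, luminescence cut by over half; inconclusive = some wells, but at most half, below -50%; inactive = no replicate well below -50%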;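 also: luciferase reports HSF-1 transcriptional activity via heat shock element; 0% = median of DMSO wells and -100% = zero luminescence signal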
# Numbers without * were called inactive; i = inactive; ? = inconclusive; nt = no result shown; ! = not active in a repeat. Sampled rows, rich in hits. Any-hit rate of the full collection: about 3.6%.
SMILES,TWEAK-Fn14 inh,LMP1 NFkB inh,TROY NFkB inh,HSF-1 act,LGR2 inh,HSF1 inh
C[C@@H]1CN([C@@H](C)CO)S(=O)(=O)c2ccc(/C=C/c3ccccc3)cc2O[C@@H]1CN(C)C(=O)C1CC1,nt,nt,nt,nt,14,nt
O=C(NCCCN1CCCCCC1)c1ccc2c(c1)NC(=O)C(N1CCOCC1)S2 (stereo unspecified),82*,-7,nt,-3,nt,2
C[C@@H]1CN([C@H](C)CO)C(=O)c2cc(C#CC(C)(C)O)cnc2O[C@H]1CN(C)Cc1cccc(F)c1,nt,nt,nt,nt,-4,nt
COc1ccc(-c2nc(-c3cccs3)no2)cc1,86*,48*,58*,-27,81*,-10
CN(CCOc1ccccc1)C(=O)C1CCC(=O)N(CCc2ccc(Cl)cc2)C1 (stereo unspecified),-19,-18,-48,59*,-51,23
O=C(NNc1nc2ccccc2s1)Nc1ccc(F)cc1,65*,-8,45,-22,-82,-3
CCOc1ccccc1OCC(=O)Nc1cccc(S(=O)(=O)N2CCCCCC2)c1,2,0,2,33,7,11
c1ccc(-c2csc(Nc3ncccn3)n2)cc1,31,-26,-49,42,6,24
C[C@@H]1CN([C@@H](C)CO)C(=O)c2cccc(NC(=O)C3CCOCC3)c2O[C@@H]1CN(C)C(=O)Nc1cccc2ccccc12,nt,nt,nt,nt,-4,nt
c1ccc(-c2nc(CSc3n[nH]c(-c4cccs4)n3)cs2)cc1,-17,8,10,60*,nt,14
CC1CCc2nc(N)c(C#N)c(-c3cccnc3)c2C1 (stereo unspecified),83*,59*,54*,-54,27,-48
COc1ccc2oc(C(=O)Nc3ccccn3)c(C)c2c1,52*,-6,8,33,-24,14
COc1cccc(C(=O)Nc2ccc3c(c2)C(=O)N(C)[C@H]2CC[C@H](CC(=O)NCC4CC4)O[C@@H]2CO3)c1,nt,nt,nt,nt,7,nt
CCN(Cc1ccccc1)C(=O)C1CCN(C/C(C)=C/c2ccccc2)CC1,2,10,-2,88*,1,38
Cc1ccc(S(=O)(=O)N[C@@H]2C=C[C@@H](CC(=O)NC3CCCCC3)O[C@H]2CO)cc1,nt,nt,nt,nt,3,nt
Cc1ccc(C)c(-c2cc(C(=O)Nc3sc(C)c(C)c3C(N)=O)c3ccccc3n2)c1,66*,21,72*,43,?,26
CCOC(=O)c1ccc(NS(C)(=O)=O)cc1,82*,1,nt,13,1,-4
COc1ccc(OC)c(NC(=O)CSCC(=O)O)c1,5,-9,-3,-92,nt,-90*
Cc1ccc2c(c1)c1c(n2CC(O)CN2CCOCC2)CCCC1 (stereo unspecified),nt,nt,nt,-76,nt,-70*
N/C(=N\OC(=O)c1ccc(Cl)cc1Cl)c1ccccc1,91*,-30,63*,-59,nt,?
CNC(=S)Nc1cccc(C(C)=O)c1,-20,-7,12,4,6,-1
CC(Sc1cnc2ccccc2n1)C(=O)O (stereo unspecified),3,-12,-10,-28,nt,-8
c1ccc(CSc2ncn(-c3ccccc3)n2)cc1,1,-43,-72,46,nt,20
COc1ccc(CCNC(=O)c2nonc2N)cc1,0,0,-36,61*,nt,41
CC(=O)c1ccc(-n2c(CCC(=O)O)ccc2-c2ccc(C)cc2)cc1,19,-11,-33,17,nt,22
SMILES,TWEAK-Fn14 inh,LMP1 NFkB inh,TROY NFkB inh,HSF-1 act,LGR2 inh,HSF1 inh
Nc1c(C(=O)c2ccccc2)sc2nsc(SCCN3CCCC3)c12,-20,34,4,118*,-26,92
COc1ccc(N2Cc3cccc(C(=O)NC(C)CCc4ccco4)c3C2=O)cc1 (stereo unspecified),0,47*,-12,25,-20,3
O=C(CSC1CC(=O)N(CC(c2ccccc2)c2ccccc2)C1=O)Nc1ccc(Cl)cc1 (stereo unspecified),32,-3,51*,30,nt,8
Cc1cccc(OCC(=O)Nc2ccc3c(c2)nc(CN2CCCCC2)n3C)c1,81*,14,58*,-12,0,-8
Nn1c(SCC(=O)Nc2ccc(S(N)(=O)=O)cc2)nnc1-c1ccco1,9,6,57*,-6,6,-4
O=C1S/C(=C\c2ccc(N3CCOCC3)o2)C(=O)N1Cc1ccc(F)cc1,52*,6,14,nt,nt,nt
O=C(/C=C/c1ccc2c(c1)OCO2)c1ccc(F)cc1,-21,-4,-85,26,-44,9
CC=Cc1ccc2n(c1=O)C[C@H]1[C@H](CO)[C@@H](C(=O)N(C)C)N(CC3CCCC3)[C@@H]21 (mixture of isomers),nt,nt,nt,nt,-2,nt
O=C(N/N=C/c1ccc(OC(F)F)cc1OC(F)F)c1ccc(Br)cc1,-28,2,-8,-6,-1,-7
CC(C)NC(=O)Nc1ccc2c(c1)CC(=O)N([C@H](C)CO)C[C@@H](C)[C@H](CN(C)C)O2,nt,nt,nt,nt,12,nt
COc1cc(NC(=O)c2ccccc2)c(OC)cc1NC(C)=O,-4,4,1,-12,nt,-13
COCCn1c(C)cc(C2=NNC(=Nc3ccc(OC)cc3)SC2)c1C,-3,4,-4,-21,nt,-2
CCOc1ccccc1NC(=O)Cn1c(-c2ccc(Cl)cc2)noc1=O,-19,-5,0,-74,7,-65*
COc1ccc(NC(=O)Nc2cccc3c2O[C@H](CN(C)CC2CCCCC2)[C@H](C)CN([C@@H](C)CO)C3=O)cc1,nt,nt,nt,nt,6,nt
COCCNC(=O)C[C@H]1C=C[C@@H](NC(=O)NC2CCCC2)[C@H](CO)O1,nt,nt,nt,nt,3,nt
O=C(Nc1ccc2sccc2c1)c1ccc(Cl)s1,-2,-72,-35,72*,-42,34
Cc1ccc(S(=O)(=O)N(C)C[C@H]2Oc3ccc(NC(=O)Cn4cnnn4)cc3C(=O)N([C@H](C)CO)C[C@@H]2C)cc1,nt,nt,nt,nt,-10,nt
CO[C@@H]1CC[C@@H]2CCN(C)C(=O)[C@H](C)N(C)C(=O)c3cc(C#N)ccc3OC[C@H]1O2,nt,nt,nt,nt,-1,nt
N=c1n(Cc2ccc(Cl)cc2)c2ccccc2n1CC(O)COc1ccccc1 (stereo unspecified),4,-51,6,19,83*,1
Cc1ccc(/C=C(\CCC(=O)O)c2nc3ccccc3s2)cc1[N+](=O)[O-],-15,6,33,45,-18,12
O=C1C=CC2=C3c4cc(O)c(O)cc4CC3(O)COC2=C1O (stereo unspecified),86*,9,0,nt,5,nt
O=C(c1cc2cc(Br)ccc2[nH]1)N1CCc2ccccc21,7,-6,22,14,-1,2
O=C1C=CC(=O)c2c(O)c(N3CCN(CCO)CC3)c(Cl)c(O)c21,24,72*,1,nt,-23,nt
CCNC(=S)NNC(=O)c1cc(-c2ccc(OCC)cc2)nc2ccccc12,52*,57*,-3,-55,89*,-41
Cc1csc(NC(=O)c2nc3nccc(C)n3n2)n1,6,-7,-34,16,nt,12
Cc1nc(SCC(=O)Nc2nc3ccccc3s2)c(C#N)c(C)c1C,107*,84*,92*,-94,93*,-92*
